Compounds with a hit are over-represented: about 12% of the library has one in this group of screens.
FMDV inh = foot and mouth disease virus antiviral activity. FMDV antiviral cell-based qHTS. Potency, µM (doses to about 57.9 µM), for the others: at the top dose activity change, negative = inhibition, hits mostly inhibitors. 410,000 compounds, 1.2% hits; calls by dose curve; tested in HEK293T cells; also: read-out not given here; potency is read from the fitted curve at half-maximal effect; % is scaled to controls: 0 for no effect and ±100 for the full control effect; nearly all actives have a fitted effect of over 45% in size
Shiga toxin inh = blocks Shiga toxin action in Vero cells; Vero cells, Shiga toxin protein synthesis inhibition reporter; inhibition, % at 38.7 µM; 290,000 compounds, 9.2% hits; AID 2315; in the data active = inhibition mostly above about 28%, no sharp cut-off; inactive = mostly below about 43%; also: 0% is about no effect
CHX counter = affects cycloheximide protein synthesis inhibition readout, counter-screen; 300,000 compounds, 12% hits; max response, %; cell reporter, cycloheximide protein synthesis inhibition counterscreen; in the data active = max response mostly above about 13%, no sharp cut-off; inactive = mostly below about 14%; also: read at 38.3 µM for the half of the compounds with a filed dose; 0% is about no effect
Sm TGR block = inhibitors of Schistosoma mansoni thioredoxin glutathione reductase. purified TGR, DTNB reduction, TNB absorbance 405 nm. Potency, µM (series often up to 114 µM), without a hit: top-dose activity change, negative = inhibition, actives largely listed as inhibitors. 360,000 compounds, 3% hits. Q962Y6. AID 485364; active = well fitted inhibition curve with a large enough effect; inconclusive = small, poorly fitted or top-dose-only effect; inactive = no such curve, though single readings can be large or run the other way; also: potency is read from the fitted curve at half-maximal effect; % is scaled to controls: 0 for no effect and ±100 for the full control effect; nearly all actives have a fitted effect of over 60% in size
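TGR 20 nM + NADPH 100 uM (dispensed conc.), cpd preinc 15 min RT; start with NADPH (500 uM addition) then DTNB (15 mM addition). Kinetic TNB absorbance, 405 nm filter. Four-parameter Hill fit across titration.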
Active calls of the source: *; ? = inconclusive; . = not tested or not shown; [ ] = dose if it differs, or a comment.

SMILES	FMDV inh	Shiga toxin inh	CHX counter	Sm TGR block
O=C(CN1CCN(S(=O)(=O)c2ccc(F)cc2)CC1)Nc1ccc(Cl)c(C(F)(F)F)c1	28.2µM*	-9.3	1.4	5.3%
CCOC(=O)c1cc(-c2ccc(F)cc2)n(CCC(=O)Nc2nc3cc(C)c(C)cc3s2)c1C	-19.9%	.	.	10.1%
CN(C)c1ccc(/C=C2\CCCc3c2nc2ccccc2c3C(=O)O)cc1	45.8%	118.1*	45.5*	-12.2%
COc1ccc(-c2nc(C#N)c(NCC3CCCO3)o2)cc1OC (centres undefined)	34.8%	10.5	22.7*	-0.6%
O=C(CCCCn1c(=O)c2ccccc2n(Cc2ccccc2Cl)c1=O)NCCc1ccccc1	-9.3%	.	.	0.1%
O=C1C=CC(=O)N1c1ccc(OC(F)F)cc1	-19.4%	-14.1	-3.1	0.355µM*
O=C(N/N=C/c1ccc(OC(=O)c2ccccc2Cl)cc1)c1cc(O)cc(O)c1	4.1%	27.7	11.2	-1.9%
Cc1cc(C)c2c(n1)nn1c(C)c(CCC(=O)NCc3ccc(Cl)cc3)c(C)nc21	5.8%	.	.	4.2%
Cc1cnc(C(=O)Nc2nnc(C3CC3)s2)cn1	17.1%	23.3	31.9*	-0.9%
O=C(Nc1ccc(Cl)cc1)c1cccc(N2C(=O)C3C4CCC(C4)C3C2=O)c1 (centres undefined)	31.6µM*	52.4*	22.5*	-0.1%
Cc1ccc(C(=O)CCC2CCCC2=O)cc1 (centres undefined)	39.1%	53.2*	50.0*	1.4%
COc1cccc(C(=O)NCc2nc(-c3cccc(NC(=O)c4ccoc4C)c3)oc2C)c1OC	20µM*	.	.	.
COc1ccccc1NC(=O)c1ccc(CN2CCOCC2)cc1	2.5%	13.2	9.9	-7.1%
COc1ccc(/C=C/C(=O)NCc2cccnc2)cc1	24.2%	8.4	7.7	-16.2%
Cc1ccc(S(=O)(=O)Nc2cc3c(cc2C)n(C)c(=O)c(=O)n3C)c(C)c1	15.8%	.	.	-4.4%
CCN(CC)S(=O)(=O)c1cc(NC(=O)c2ccc(Br)s2)ccc1C	?	77.4*	63.8*	12.1%
CC1(N2CCCCC2)CC2(O)C(=[N+]1[O-])CCC/C2=N\O (centres undefined)	2.6%	19.7	6.1	50.1µM*
CCc1ccc(C(=O)CCC2CCCCC2=O)cc1 (centres undefined)	40.9%	95.8*	36.0*	-29.4%
CCC1CN(C)C2Cc3c([nH]c4ccccc34)C(=O)CC1C2C(=O)OC (centres undefined)	0.0%	-3.3	0.7	44.7µM*
COc1ccccc1Nc1nc(C)nc(N)c1S(=O)(=O)c1ccccc1	-12.7%	.	.	6.0%
CCc1ccccc1N(C)C(=O)c1cc2c(Cl)nc3ccc(C)cc3c2s1	?	.	.	-2.1%
COc1ccc(S(=O)(=O)NCCSc2nnnn2-c2ccccc2)cc1OC	9.7%	.	.	-6.1%
O=C(NCCCc1ccccc1)c1cnc2n(c1=O)CCS2	1.8%	63.5*	38.1*	0.1%
CCCOc1ccc(C(=O)NCC(c2cccs2)N(C)C)cc1 (centres undefined)	23.9%	56.9	20.3*	5.1%
CS(=O)(=O)N1CCc2cc(C(=O)NCc3ccccc3)ccc21	9.6%	.	.	5.9%
SMILES	FMDV inh	Shiga toxin inh	CHX counter	Sm TGR block
COc1ccc(C(=O)Nc2cccc(-c3cn4ccsc4n3)c2)c(OC)c1	16.7%	.	.	1.5%
CCS(=O)(=O)N1CCc2cc(C(=O)Nc3ccc(Br)cc3F)ccc21	0.0%	.	.	-8.4%
Nc1nc(-c2cc3ccccc3o2)cs1	37.7%	97.7*	32.6*	-12.6%
CN1c2ccccc2C(C)(C)C12CC(c1ccc(Cl)c(S(=O)(=O)N3CCCC3)c1)=NO2 (centres undefined)	.	7.9	1.7	-8.9%
COc1ccc2oc(-c3ccccc3[N+](=O)[O-])cc(=O)c2c1	17.3%	80.6*	40.6*	.
CCOCCOC(=O)c1ccc(NC(=O)C2COc3ccccc3O2)cc1 (centres undefined)	12.1%	37.9	22.4*	1.0%
NC(=O)[C@@H]1CCCN1Cc1nc(-c2ccc(C(F)(F)F)cc2)no1	-11.4%	11.5	16.1*	-7.0%[57.1 µM]
Nc1cc2c(cc1O)CCCC2	3.6%	136.3	51.4*	39.8µM*
Cc1ccc(NC(=O)C(=O)NN=C2CCCC2)cc1C	71.0%	40.4	10.0*	0.0%
Cc1cc(C)c(S(=O)(=O)NCCS(=O)(=O)N2CCN(c3ccccc3)CC2)c(C)c1	11.4%	.	.	7.7%
Cc1ccc(NC(=O)c2ccccn2)c(Br)c1	26.4%	88.7*	52.2*	-1.0%
CC1CN(C(=O)N2CCC(C(=O)NCc3cccs3)CC2)c2cc(Cl)ccc2O1 (centres undefined)	-28.2%	.	.	-0.1%
Cc1c(C(=O)N2CC[C@@H]3CCCC[C@H]3C2)sc2ncnc(NCCc3ccccn3)c12	-18.6%	.	.	.
CC(=O)Nc1ccc(NC(=O)COc2ccc(Br)cc2C)cc1	-6.2%	-9.8	7.9	-11.4%
Nc1c(-c2ccc3c(c2)OCCO3)oc2ccccc2c1=O	15.7%	69.7*	33.0*	-8.6%
Oc1ccc(NCc2ccc(OCc3ccccc3Cl)cc2)cc1	13.3%	.	.	35.5µM*
COc1ccc(OCc2cc(C(=O)N(C)Cc3cnccn3)no2)c(Cl)c1	29.3%	77.9*	46.0*	3.1%
O=C(NC(=S)NCCN1CCOCC1)c1ccc(Cl)cc1Cl	-16.5%	1.9	2.7	2.1%
NC(=O)c1ccc(NC(=O)COC(=O)CCC(=O)c2ccc(Cl)cc2)cc1	14.7%	-21.6	0.7	50.1µM*
CCC(CC)C(=O)Nc1cccc(C(=O)Nc2ccc(S(N)(=O)=O)cc2)c1	-10.2%	-5.9	-4.5	?
COC(=O)C(O)(c1ccc(NC(=O)NC2CCCCC2)cc1)C(F)(F)F (centres undefined)	25.0%	39.0*	35.1*	5.9%
Cc1cc(=O)oc2ccc(OCC(=O)N(Cc3ccc(F)cc3)Cc3ccco3)cc12	20µM*	76.4*	46.9*	17.8µM*
CCN(C(=O)COC(=O)c1cccnc1SC)C1CCS(=O)(=O)C1 (centres undefined)	-14.7%	-12.3	-2.6	7.6%
Cc1c2cnn(CC(=O)N3CCCCC3)c(=O)c2c(C)n1Cc1ccc(Cl)cc1	-24.9%	.	.	-9.7%
Cc1ccc2[nH]c3c(c2c1)CCC3=O	.	15.5	9.6	5.2%
SMILES	FMDV inh	Shiga toxin inh	CHX counter	Sm TGR block
CCOc1ccc(C(C)=O)cc1CN1C(=O)c2ccccc2S1(=O)=O	-29.0%	-3.9	1.1	35.5µM*
CCC(=O)OCc1cnc(C)c2oc(=O)c(C(=O)Nc3ccc(CC)cc3)cc12	-12.6%	.	.	6.2%
O=C(CN1C(=O)c2ccccc2S1(=O)=O)c1cccc(Br)c1	10µM*	-7.6	1.5	-19.2%
COc1ccccc1S(=O)(=O)Cc1ccc(C(=O)N2CCN(c3cccc(Cl)c3)CC2)o1	17.8µM*	-2.9	11.4	-19.5%
O=C(NCCCN1CCN(c2ccccc2F)CC1)c1sc2ncccc2c1-n1cccc1	-10.9%	.	.	-33.8%
O=C(CSc1cn(CC(=O)N2CCCCC2)c2ccccc12)NCc1ccccc1	19.8%	.	.	-5.9%
COc1ccc(-n2c(-c3ccccc3F)nc3c(cnn3-c3ccc(C)cc3)c2=O)cc1	-24.6%	.	.	8.1%
CCOC(=O)c1[nH]c2ccc(OC)cc2c1NC(=O)/C=C/c1ccc2c(c1)OCO2	0.5%	19.1	7.2	3.3%
Cc1oc(-c2ccccc2F)nc1CS(=O)(=O)CC(=O)N1CCN(Cc2ccccc2)CC1	?	-10.0	-3.7	12.6µM*
O=C(COC(=O)CCC(=O)c1ccc(F)cc1)Nc1ccccc1	20.8%	2.6	-3.8	6.3%
CCSc1cc(C)nc2c(-c3ccccc3)c(C)nn12	14.6%	-1.8	9.9	5.4%
